The whole screen tested about 320,000 compounds, of which about 740 (0.23%) were called active. Inconclusive results (about 2%) are left out. The calls are words filed in the database; no cut-off is given here. The sample as a whole holds a higher share of actives than the screen did.

The test system of this assay is Saccharomyces cerevisiae. Description: qHTS Assay for Small Molecule Inhibitors of Mitochondrial Division or Activators of Mitochondrial Fusion. The assay is classed as functional. The following applies: read-out: Potency. A general note: qHTS replaces the single test concentration by a dilution series.
Turning to `O=C(O)Cc1ccccc1Nc1c(Cl)cccc1Cl` [DICLOFENAC SODIUM], the AC50 is 20.6 µM (active).
